Our source for the composite z-score and z-score values is PubChem BioAssay.

Each structure is given as a SMILES string. Calls of active or inactive are those of the source.

The subject of experiment [1] is Plasmodium falciparum Sir2 (PF13_0152, Sir2A). In words: Plasmodium falciparum Sir2A binding compounds – biochemical, small-molecule microarray, 635 nm fluorescence, primary screen (AID 1098).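 Also: score merges spot fluorescence intensity with its signal-to-noise ratio.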 As to conditions: fluorescence 635 nm, higher = more signal.
The nature of experiment [2]: probe aDKK1 binding to arrayed compounds – biochemical, biotinylated probe, 635/667 nm fluorescence, primary screen (AID 1099).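 Also: score merges 667nm spot fluorescence with signal to noise across triplicate slides.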 The note with it: small-molecule microarray, higher = more signal.
Experiment [3] can be described thus: probe aCHRDL2 binding to arrayed compounds – biochemical, biotinylated probe, 635/667 nm fluorescence, primary screen (AID 1100). The note with it: small-molecule microarray, higher = more signal.
Experiment [4] is described as follows: change in splice reporter luminescence, either direction, cell-based, HEK293, spliceosome inhibition project, primary screen (AID 1101).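 Also: HEK293 cells carrying a splicing-competent luciferase reporter gene; test concentration not given here.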 As to conditions: HEK293 splicing luciferase reporter, 24 h, higher = more signal, called active from +8 up or from −8 down.
In experiment [5] the target is Fibroblast growth factor 10 (Homo sapiens) (UniProt O15520). Briefly: compounds binding fibroblast growth factor 10 – biochemical, small-molecule microarray, 635 nm fluorescence, primary screen (AID 1102). As to conditions: FGF10 binding, fluorescence 635 nm, higher = more signal.
For experiment [6], the system named is glycogen synthase kinase-3 (GSK3A per assay name; protocol says GSK3B). Briefly: compounds binding glycogen synthase kinase-3 – biochemical, small-molecule microarray, 635 nm fluorescence, GSK3A, primary screen (AID 1103). Also: the record names both GSK3A and GSK3B. The note with it: fluorescence 635 nm, higher = more signal.
Experiment [7] addresses Epidermal growth factor receptor (Homo sapiens) (UniProt P00533). Briefly: compounds binding epidermal growth factor receptor – biochemical, small-molecule microarray, 635 nm fluorescence, primary screen (AID 1104).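 Also: score merges 667 nm emission intensity with spot signal to noise over triplicate slides.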 The note with it: EGFR binding, higher = more signal.
Experiment [8] addresses Follistatin-related protein 3 (Homo sapiens) (UniProt O95633). In words: compounds binding follistatin-related protein 3 – biochemical, small-molecule microarray, 635 nm fluorescence, primary screen (AID 1105).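 Also: score merges emission near 667 nm and signal to noise per printed spot across three slides.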 The note with it: FSTL3 binding, higher = more signal.
The target of experiment [9] is Dickkopf-related protein 1 (Homo sapiens) (UniProt O94907). Briefly: small molecules binding DKK1 protein – biochemical, small-molecule microarray, 635 nm fluorescence scan, primary screen (AID 1106).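 Also: score merges emission near 667 nm with signal to noise over three replicate slides.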 As to conditions: higher = more signal.
Experiment [10] relates to Inhibin beta A chain (activin A). Briefly: small molecules binding activin A – biochemical, small-molecule microarray, 635 nm fluorescence scan, primary screen (AID 1107).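 Also: mouse activin A protein probed at 4.33 µg/mL on printed slides; score merges bound-protein fluorescence near 667 nm with spot signal-to-noise.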 As to conditions: INHBA, higher = more signal.
Experiment [11] relates to Human papillomavirus type 1a protein E7 (residues 44-93). In words: small molecules binding HPV E7 44-93 – biochemical, small-molecule microarray, residues 44-93, 635 nm fluorescence, primary screen (AID 1108).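 Also: E7 fragment applied at 1 µg/mL in TBST for 1 h at 4 C; score combines spot fluorescence with its signal to noise ratio.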 The note with it: fluorescence 635 nm, higher = more signal.
Experiment [12] is described as follows: hepatitis C replication reporter changes, two-sided – Huh7 cells, luciferase reporter, HCV replication inhibitor project, primary screen (AID 1109).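 Also: huh7 hepatoma cells harbouring a luciferase neomycin HCV replicon reporter; luciferase luminescence as measure of HCV replicon replication; test concentration not given here.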 As to conditions: Huh7 HCV replicon luciferase reporter, 48 h; higher = more signal.
Experiment [13] addresses Left-right determination factor 2 (Homo sapiens) (UniProt O00292). In words: small molecules binding LEFTY2 protein – biochemical, small-molecule microarray, 635 nm fluorescence scan, primary screen (AID 1110). The note with it: higher = more signal.
The target of experiment [14] is Calmodulin-1 (Homo sapiens) (UniProt P0DP23). In words: small molecules binding calmodulin-1 with EGTA – biochemical, small-molecule microarray, Cy5-labelled CALM1, profiling panel (AID 1111).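 Also: labelled calmodulin applied in Tris saline Tween buffer holding calcium plus EGTA and DTT.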 As to conditions: Cy5-CALM1 binding fluorescence, higher = more signal.
For experiment [15] the target is unchanged. Briefly: small molecules binding Ca-loaded calmodulin-1 – biochemical, small-molecule microarray, Cy5-labelled CALM1, plus calcium, artefact control for SMM control-protein annotation, profiling panel (AID 1112).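 Also: score merges spot fluorescence with signal to noise from triplicate slides.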 As to conditions: Cy5-CALM1 binding fluorescence, higher = more signal.
A short description of experiment [16]: probe aWnt5a binding to arrayed compounds – biochemical, biotinylated probe, 635/667 nm fluorescence, primary screen (AID 1113).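 Also: score merges 667 nm fluorescence intensity with signal-to-noise per printed feature.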 As to conditions: small-molecule microarray, higher = more signal.
Experiment [17] can be described thus: probe aShh binding to arrayed compounds – biochemical, biotinylated probe, 635/667 nm fluorescence, primary screen (AID 1114).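 Also: probe is biotin-labelled aShh protein from a stem cell growth factor screen; measures binding of labelled protein to compounds printed on the slide; score merges feature fluorescence at 667 nm with signal-to-noise.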 As to conditions: small-molecule microarray, higher = more signal.
Experiment [18] can be described thus: probe aNog binding to arrayed compounds – biochemical, biotinylated probe, 635/667 nm fluorescence, primary screen (AID 1115).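 Also: probe is biotinylated aNog protein used at 0.15 µg/mL for 1 h at 4 C; z-score combines 667 nm fluorescence of each spot with its signal to noise.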 As to conditions: small-molecule microarray, higher = more signal.
For experiment [19], the target named is Torsin-1A-interacting protein 1 (Homo sapiens) (UniProt Q5JTV8). In words: compound microarray binding of lysate hLAP1 – cell lysate, small-molecule microarray, COS7 lysate, 635/667 nm fluorescence, primary screen (AID 1116). The note with it: 635 nm fluorescence, higher = more signal.
In experiment [20] the target is Alpha-bungarotoxin (Bungarus multicinctus) (UniProt P60615). In words: compounds binding labelled alpha-BTX control protein – biochemical, small-molecule microarray, Alexa647 label, 635/667 nm fluorescence, artefact control for SMM control protein annotation, profiling panel (AID 1117). The note with it: alpha-BTX-A647 binding fluorescence, higher = more signal.
Sequence of Alpha-bungarotoxin (Bungarus multicinctus) (P60615 whole entry, looked up): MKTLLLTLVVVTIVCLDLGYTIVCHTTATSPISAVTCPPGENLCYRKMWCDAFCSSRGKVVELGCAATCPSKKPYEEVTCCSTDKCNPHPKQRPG

Sequence of Dickkopf-related protein 1 (Homo sapiens) (O94907 whole entry, looked up): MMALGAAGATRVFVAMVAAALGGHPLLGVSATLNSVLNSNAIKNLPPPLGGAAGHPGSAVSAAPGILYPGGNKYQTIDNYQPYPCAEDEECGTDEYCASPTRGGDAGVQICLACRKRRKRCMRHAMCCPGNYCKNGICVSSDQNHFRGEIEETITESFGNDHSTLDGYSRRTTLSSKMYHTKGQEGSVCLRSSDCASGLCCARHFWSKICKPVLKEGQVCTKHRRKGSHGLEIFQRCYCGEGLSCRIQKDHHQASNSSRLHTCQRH
Sequence of Follistatin-related protein 3 (Homo sapiens) (O95633 whole entry, looked up): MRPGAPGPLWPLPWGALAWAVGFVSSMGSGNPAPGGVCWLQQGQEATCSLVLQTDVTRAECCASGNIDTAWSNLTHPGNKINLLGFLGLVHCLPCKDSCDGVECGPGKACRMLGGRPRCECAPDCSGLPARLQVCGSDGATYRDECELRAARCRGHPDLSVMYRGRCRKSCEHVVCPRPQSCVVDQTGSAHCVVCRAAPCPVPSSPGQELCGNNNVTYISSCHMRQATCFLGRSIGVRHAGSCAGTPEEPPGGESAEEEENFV
Sequence of Left-right determination factor 2 (Homo sapiens) (O00292 whole entry, looked up): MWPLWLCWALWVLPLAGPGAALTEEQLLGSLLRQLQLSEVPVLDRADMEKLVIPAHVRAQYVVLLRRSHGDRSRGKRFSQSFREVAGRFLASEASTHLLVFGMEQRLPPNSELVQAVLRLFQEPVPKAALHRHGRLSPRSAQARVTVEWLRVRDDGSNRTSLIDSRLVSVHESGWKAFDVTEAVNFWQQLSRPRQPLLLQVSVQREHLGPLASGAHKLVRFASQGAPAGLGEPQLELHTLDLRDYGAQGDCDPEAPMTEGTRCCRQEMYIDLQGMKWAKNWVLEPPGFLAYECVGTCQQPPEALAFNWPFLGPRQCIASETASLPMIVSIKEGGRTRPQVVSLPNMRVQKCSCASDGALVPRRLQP
Sequence of Epidermal growth factor receptor (Homo sapiens) (P00533 whole entry, looked up): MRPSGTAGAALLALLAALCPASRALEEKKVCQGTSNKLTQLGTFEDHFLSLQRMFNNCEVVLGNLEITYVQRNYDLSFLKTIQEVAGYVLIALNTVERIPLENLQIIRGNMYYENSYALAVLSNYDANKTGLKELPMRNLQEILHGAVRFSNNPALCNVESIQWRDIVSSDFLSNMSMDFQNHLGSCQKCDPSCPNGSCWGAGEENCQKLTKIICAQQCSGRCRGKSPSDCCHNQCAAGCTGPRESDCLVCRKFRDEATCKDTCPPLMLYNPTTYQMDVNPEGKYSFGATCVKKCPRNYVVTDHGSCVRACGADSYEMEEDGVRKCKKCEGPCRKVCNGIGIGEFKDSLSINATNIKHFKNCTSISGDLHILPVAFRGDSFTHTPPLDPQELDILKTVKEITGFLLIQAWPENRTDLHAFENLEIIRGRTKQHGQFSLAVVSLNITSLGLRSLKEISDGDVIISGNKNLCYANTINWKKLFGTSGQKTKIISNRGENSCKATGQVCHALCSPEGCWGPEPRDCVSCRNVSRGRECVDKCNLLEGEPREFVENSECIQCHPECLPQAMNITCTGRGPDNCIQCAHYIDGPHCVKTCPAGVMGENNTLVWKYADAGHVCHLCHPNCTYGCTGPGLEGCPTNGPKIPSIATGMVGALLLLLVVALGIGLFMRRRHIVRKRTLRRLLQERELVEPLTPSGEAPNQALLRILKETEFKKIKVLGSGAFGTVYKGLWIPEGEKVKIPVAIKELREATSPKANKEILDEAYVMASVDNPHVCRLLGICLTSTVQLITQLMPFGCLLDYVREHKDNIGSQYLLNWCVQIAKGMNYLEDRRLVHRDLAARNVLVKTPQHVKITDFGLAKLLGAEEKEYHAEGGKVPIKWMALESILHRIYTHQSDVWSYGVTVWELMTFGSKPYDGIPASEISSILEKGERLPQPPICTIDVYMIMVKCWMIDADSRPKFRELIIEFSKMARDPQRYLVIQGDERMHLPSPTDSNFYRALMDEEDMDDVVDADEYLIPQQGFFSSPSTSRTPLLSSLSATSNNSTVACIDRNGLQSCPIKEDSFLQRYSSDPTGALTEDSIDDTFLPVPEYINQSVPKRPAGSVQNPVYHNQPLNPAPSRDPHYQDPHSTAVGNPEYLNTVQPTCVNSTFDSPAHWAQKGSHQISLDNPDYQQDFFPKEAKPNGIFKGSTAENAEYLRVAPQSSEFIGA
Sequence of Torsin-1A-interacting protein 1 (Homo sapiens) (Q5JTV8 whole entry, looked up): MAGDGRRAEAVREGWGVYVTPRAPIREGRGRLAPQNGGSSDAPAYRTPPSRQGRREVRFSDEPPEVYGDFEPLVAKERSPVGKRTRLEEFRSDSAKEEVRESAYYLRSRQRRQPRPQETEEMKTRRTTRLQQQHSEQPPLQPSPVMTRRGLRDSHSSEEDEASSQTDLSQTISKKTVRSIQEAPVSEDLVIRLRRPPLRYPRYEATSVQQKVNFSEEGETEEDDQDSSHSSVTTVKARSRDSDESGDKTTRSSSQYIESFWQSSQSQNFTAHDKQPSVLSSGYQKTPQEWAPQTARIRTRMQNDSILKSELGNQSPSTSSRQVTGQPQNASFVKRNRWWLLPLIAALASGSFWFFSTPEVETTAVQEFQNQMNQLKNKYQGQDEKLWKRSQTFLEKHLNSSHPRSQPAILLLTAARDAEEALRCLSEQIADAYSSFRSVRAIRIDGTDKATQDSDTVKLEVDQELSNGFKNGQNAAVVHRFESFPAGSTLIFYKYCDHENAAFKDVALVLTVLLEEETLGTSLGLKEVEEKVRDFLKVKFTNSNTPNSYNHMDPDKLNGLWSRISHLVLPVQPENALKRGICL
Sequence of Fibroblast growth factor 10 (Homo sapiens) (O15520 whole entry, looked up): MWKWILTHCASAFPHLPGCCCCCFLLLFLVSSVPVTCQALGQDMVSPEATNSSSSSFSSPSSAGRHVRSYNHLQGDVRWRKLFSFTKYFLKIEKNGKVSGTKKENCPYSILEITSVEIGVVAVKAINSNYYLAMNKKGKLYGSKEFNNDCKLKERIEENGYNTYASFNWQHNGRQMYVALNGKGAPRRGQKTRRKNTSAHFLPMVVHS

Take `CC(C)=CCCC(C)=CC(O)C1C=CC2C(=O)N(c3ccccc3)C(=O)C2N1Nc1ccccc1` (stereo not given): the composite z-score in experiment [1] was determined as 1.36; in [2], 1.21; in experiment [3] it was 0.997; in experiment [5] it was 1.05; in [6], 0.978; in [7] it was 0.251. The composite z-score in [8] amounted to 1.38; in experiment [9], 0.113; in experiment [10], 1.06; in [11], 0.704; in [13] it was 0.12; in experiment [14], 2.23. Further, the composite z-score in experiment [15] stood at 1.18; in [16], 0.139; in experiment [17], 0.393; in experiment [18] it was 1.88; in experiment [19], 1.03; in experiment [20] it was 2.95. Moreover, the z-score in experiment [4] is 1.18 (inactive); in experiment [12], -0.517.

Take `C=C[C@H](COC(C)=O)N(Cc1ccc(OC(C)=O)c(OC)c1)S(=O)(=O)c1ccc(Br)cc1`: the composite z-score in experiment [1] stood at 0.723; in experiment [2], 0.64; in [3] it was 0.612; in experiment [5] it was 0.934; in experiment [6], 1.06; in experiment [7], 0.493. The composite z-score in [8] was 0.579; in [9], 0.844; in experiment [10], 0.426; in experiment [11] it was 1.29; in experiment [13], 0.461; in experiment [14], 1.05. The composite z-score in [15] was 0.267; in experiment [16], 0.0479; in [17], -0.291; in [18] it was -0.407; in experiment [19], 0.788; in experiment [20], 0.998. Also, the z-score is -1.16 (inactive) in [4] and -0.0847 in experiment [12].

In the case of `C=CC(COC(C)=O)NS(=O)(=O)c1ccc(Br)cc1` (stereo not given), the composite z-score is 0.669 in experiment [1]; -0.461 in experiment [2]; -0.501 in experiment [3]; 0.632 in experiment [5]; 0.903 in experiment [6]; 0.642 in experiment [7]. Moreover, the composite z-score in experiment [8] was 1.01; in [9], 0.684; in experiment [10] it was 0.12; in experiment [11], 0.62; in experiment [13] it was 0.65; in experiment [14], -0.467. Moreover, the composite z-score in experiment [15] was -0.883; in experiment [16] it was 0.093; in experiment [17], 0.0948; in experiment [18] it was -0.149; in experiment [19], 0.366; in experiment [20], 0.601. For the same molecule, the figures for the z-score in experiment [4] and in experiment [12] were 0.217 (inactive) and -0.437, respectively.

Regarding `COC(=O)[C@@]1(Cc2ccc(F)cc2)[C@H]2c3cc(C(=O)N(C)C)n(CCc4ccccn4)c3C[C@H]2CN1C(=O)c1ccccc1`, the composite z-score in experiment [1] is 0.219; in experiment [2] it was 0.849; in experiment [3] it was 0.312; in [5], 0.355; in [6], 1.36; in experiment [7], 0.472. In addition, the composite z-score in [8] is 0.869; in [9], 0.41; in experiment [10], 0.403; in [11] it was 1.39; in [13], 0.384; in experiment [14] it was -0.012. Moreover, the composite z-score in experiment [15] was -0.47; in experiment [16], 1.12; in [17], -0.394; in [18], 0.796; in experiment [19], 0.468; in [20], 0.292. Further, the results for the z-score in [4] and in experiment [12] were -3.62 (inactive) and -0.72, respectively.

For the molecule `COC(=O)[C@@]1(Cc2ccc(OC)cc2)[C@H]2c3cc(C(=O)N4CCCC4)n(Cc4cc(F)cc5c4OCOC5)c3C[C@H]2CN1C(=O)c1ccccc1`, the composite z-score in [1] amounted to 0.782; in experiment [2], 0.9; in experiment [3], 0.984; in experiment [5], 0.608; in experiment [6] it was 0.573; in experiment [7] it was 0.0471. Moreover, the composite z-score in experiment [8] is 0.326; in experiment [9], -0.451; in experiment [10], 0.795; in [11], 0.756; in experiment [13] it was -0.474; in [14] it was 1.37. For the same molecule, the composite z-score in experiment [15] worked out at 0.365; in experiment [16] it was 0.223; in experiment [17], 0.108; in experiment [18], 0.0549; in [19] it was 0.831; in experiment [20], 0.408. Besides, the results for the z-score in [4] and in experiment [12] were -2.73 (inactive) and -3.58, respectively.
